# From PMC4336329 (PLoS ONE, 2015)
# Hit rate of the full screen: of about 310,000 compounds, about 2,200 (0.71%) showed an effect of 50% or more. Effects have a minus sign here. The list comes from a sample in which strong results are over-represented; it also holds similar structures and randomly drawn compounds.
# Molecular target: human ether-à-go-go-related gene (hERG) potassium channel (human, UniProt Q12809)
# Experiment: primary screen, population patch clamp on CHO cells stably expressing hERG; higher = less effect of the substance
# Sequence of human ether-à-go-go-related gene (hERG) potassium channel (Q12809 whole entry, looked up): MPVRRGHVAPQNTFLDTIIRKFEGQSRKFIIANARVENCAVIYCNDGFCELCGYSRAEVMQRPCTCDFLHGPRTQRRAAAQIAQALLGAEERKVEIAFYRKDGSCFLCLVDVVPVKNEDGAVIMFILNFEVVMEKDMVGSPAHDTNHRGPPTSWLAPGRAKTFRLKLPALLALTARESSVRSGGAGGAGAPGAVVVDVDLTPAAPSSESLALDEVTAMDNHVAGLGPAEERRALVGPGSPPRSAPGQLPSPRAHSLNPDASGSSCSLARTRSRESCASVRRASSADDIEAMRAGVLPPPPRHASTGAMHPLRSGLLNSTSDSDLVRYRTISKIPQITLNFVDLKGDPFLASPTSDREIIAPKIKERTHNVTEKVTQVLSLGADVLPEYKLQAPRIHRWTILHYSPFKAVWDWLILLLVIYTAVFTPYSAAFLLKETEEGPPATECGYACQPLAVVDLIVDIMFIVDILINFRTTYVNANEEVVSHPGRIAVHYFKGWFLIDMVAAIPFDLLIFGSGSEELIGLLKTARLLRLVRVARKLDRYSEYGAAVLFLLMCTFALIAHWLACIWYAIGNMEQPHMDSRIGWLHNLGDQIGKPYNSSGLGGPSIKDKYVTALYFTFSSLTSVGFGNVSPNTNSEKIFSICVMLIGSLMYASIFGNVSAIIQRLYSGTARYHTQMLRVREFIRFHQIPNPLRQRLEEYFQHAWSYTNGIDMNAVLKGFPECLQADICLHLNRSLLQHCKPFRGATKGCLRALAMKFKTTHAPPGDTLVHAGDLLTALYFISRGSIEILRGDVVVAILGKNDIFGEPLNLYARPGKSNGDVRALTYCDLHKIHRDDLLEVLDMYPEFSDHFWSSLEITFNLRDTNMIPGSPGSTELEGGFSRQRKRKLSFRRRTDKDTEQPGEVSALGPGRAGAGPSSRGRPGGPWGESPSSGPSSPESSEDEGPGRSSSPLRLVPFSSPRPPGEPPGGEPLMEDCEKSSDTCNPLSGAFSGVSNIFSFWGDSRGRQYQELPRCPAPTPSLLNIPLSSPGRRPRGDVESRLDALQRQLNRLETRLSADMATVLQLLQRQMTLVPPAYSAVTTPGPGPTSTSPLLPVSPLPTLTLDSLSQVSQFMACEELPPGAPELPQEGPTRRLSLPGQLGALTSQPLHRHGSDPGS
row,Structure (SMILES),"hERG current change (%, negative = inhibition) at 1uM"
1,COC(=O)C1=C(c2ccc(F)cc2OCc2ccccc2)C[C@@H]2CC[C@H]1N2C(=O)NCCNC(C)=O,16.4%
2,CC(=O)Nc1ccc(SCC(=O)Nc2ccccc2Oc2ccccc2)cc1,3.2%
3,CN1C(=O)CC(N2CCN(c3ccc(Cl)c(Cl)c3)CC2)C1=O (stereo not shown),1.54%
4,COc1nnc(-c2ccc(C)c(S(=O)(=O)NC(C)C)c2)c2ccccc12,-5.36%
5,CC(OC(=O)c1cccc(-n2cnnn2)c1)c1nc2ccccc2c(=O)[nH]1 (stereo not shown),7.2%
6,CC(CC(=O)N1CCN(S(=O)(=O)c2ccc([N+](=O)[O-])cc2)CC1)c1ccccc1 (stereo not shown),-50.3%
7,CCOCCCn1c(=N)c(C(=O)NCCN2CCOCC2)cc2c(=O)n3cccc(C)c3nc21,-17%
8,c1ccc(N2CCN(c3nc(-c4ccccn4)nc4ccccc34)CC2)cc1,-26.9%
9,Cc1ccc(C(=O)COC(=O)C2C3C=CC(C3)C2C(=O)OCC(=O)c2ccc(C)c(C)c2)cc1C (stereo not shown),11.2%
10,Cc1ccc(CSCC(=O)NCc2cccs2)cc1,7.51%
11,c1csc(CNc2nc3ccccc3n2CCN2CCOCC2)c1,-9.4%
12,COc1ccc(CN2CCN(c3ccccc3OC)CC2)c(OC)c1.O=C(O)C(=O)O,-47.7%
13,COc1ccc(CNS(=O)(=O)c2ccc3c(c2)CCN3C(=O)C2CC2)cc1,5.86%
14,O=C(O)C(=O)O.OC(COC(c1ccc(F)cc1)c1ccc(F)cc1)CN1CCCC1 (stereo not shown),-62%
15,CCC1CCCCN1CC(=O)c1c(C)[nH]c2ccc(OC)cc12 (stereo not shown),-5.25%
16,CCOC(=O)C1(CCOc2ccccc2)CCN(Cc2ccncc2)CC1,-23.5%
17,Cc1ccc(NC(=O)COC(=O)CN2C(=O)COc3ccccc32)cc1,13.2%
18,O=C(NC(Cc1c[nH]c2ccccc12)C(=O)N1CCOCC1)c1cccs1 (stereo not shown),11.2%
19,Cc1ccc(N2C(=O)CC(N3CCN(C4CCc5ccccc5C4)CC3)C2=O)cc1 (stereo not shown),-59%
20,COC(=O)c1c(NC(=O)c2nn(C)cc2Cl)sc2c1CCCC2,19.3%
21,COc1ccc(C)cc1S(=O)(=O)N(CC(=O)N1CCOCC1)c1cc(C)cc(C)c1,-52%
22,O=C(CN1CCN(c2ccc(Cl)cc2)CC1)Nc1ccc(F)c(F)c1,-1.8%

row,Structure (SMILES),"hERG current change (%, negative = inhibition) at 1uM"
1,CCC(C)C(=O)N[C@@H](c1ccccc1)[C@@H](O)C(=O)O[C@H]1C[C@@]2(O)[C@@H](OC(=O)c3ccccc3)C3[C@](C)(C(=O)[C@H](OC(C)=O)C(=C1C)C2(C)C)[C@@H](O)C[C@H]1OC[C@@]31OC(C)=O (stereo partly shown),7.34%
2,Cc1cccc2cc(C#N)c(NCCCn3ccnc3)nc12,-11.1%
3,COc1cccc(CN2CCCN(S(=O)(=O)c3ccc(Br)cc3)CC2)c1,-22.3%
4,CCN(CCCC(=O)c1ccc(F)cc1)CCc1ccccc1.Cl,-86.5%
5,CC1Cn2c(nnc2C23CC4CC(CC(C4)C2)C3)S1 (stereo not shown),7.65%
6,COc1ccc(-c2coc3c(CN4CCCCC4)c(O)c(CN4CCCCC4)c(O)c3c2=O)cc1,-88%
7,COCCNC(=S)NNC(=O)c1cc(C2CC2)nc2ccccc12,14.8%
8,CC(=O)c1ccc(OCC(O)CN2CCN(c3ccc(F)cc3)CC2)cc1.Cl (stereo not shown),-64.9%
9,Cc1cccc(N2CCN(Cc3nc(-c4cccc(Cl)c4)oc3C)CC2)n1,-7.13%
10,O=C(O)C(=O)O.OC1CCCN(CC(O)COC(c2ccc(F)cc2)c2ccc(F)cc2)C1 (stereo not shown),-14.2%
11,FC(F)Oc1ccc(-n2cc(-c3ccc(Cl)cc3)[n+]3c2CCCCC3)cc1.[Br-],-45.2%
12,COc1ccc(NC(=S)N(CCc2ccc(OC)c(OC)c2)Cc2ccccn2)cc1,0.952%
13,CCOc1ccccc1CN1CCN(Cc2nc3c(s2)CCCC3)CC1CCO (stereo not shown),-26.6%
14,CCOC(=O)N1CCN(Cc2nc(N)nc(Nc3ccc(C)cc3)n2)CC1,-37%
15,CCCCn1c(N)c(C(=O)NCCN2CCOCC2)c2nc3ccccc3nc21,-21%
16,CCOC(=O)C1(CCOc2ccccc2)CCN(Cc2cccn2-c2ncccn2)CC1,-81.6%
17,O=C(CCCC(=O)N1CCN(c2cccc(Cl)c2)CC1)c1ccccc1,1.83%
18,CCCCOC(=O)c1ccc(OC(=O)c2cccnc2)cc1,5.73%
19,CCc1ccccc1N(CC(=O)NC1CCCCC1)C(=O)CCC(=O)Nc1ccccn1,12.3%
20,O=C(c1cc2cc(F)ccc2[nH]1)N(Cc1cccnc1)CC1CCCN(C2CCCCC2)C1 (stereo not shown),-81%
21,OCC1(Cc2ccccc2C(F)(F)F)CCN(Cc2ccccc2)CC1,3.01%
22,CCCCNC(=O)N1CCN(Cc2ccc(F)cc2)CC1,9.29%

row,Structure (SMILES),"hERG current change (%, negative = inhibition) at 1uM"
1,NC(=O)c1cc(Cl)ccc1OCC(=O)N1CCCc2ccccc21,11.4%
2,Cc1c(C(=O)Nc2nccs2)oc2ccc(F)cc12,14.5%
3,CCS(=O)(=O)NC(C)c1nnc2n1-c1ccc(Br)cc1C(c1ccccc1Cl)=NC2 (stereo not shown),-4.22%
4,COc1ccccc1NS(=O)(=O)c1cc(NC(=O)C(C)(C)C)ccc1N1CCOCC1,-4.51%
5,CCN1CCc2c(sc(NC(=S)NC(=O)c3ccco3)c2C(N)=O)C1,15.8%
6,Cc1cc(N2CCOCC2)n2cc(-c3ccccc3)nc2n1,-14.6%
7,Cc1ccc2c(c1)c1c(c(=O)n(-c3ccccc3C)c(=O)n1CC(=O)NCC1CCCO1)n2C (stereo not shown),0.188%
8,COc1ccc(OC)c(NC(=O)C2CCN(c3cc(-c4ccccc4)nc4ncnn34)CC2)c1,-2.67%
9,Cc1cc(-c2ccco2)n(CC(=O)NCCCc2ccccc2)n1,14.3%
10,CCN(C(=O)CSc1n[nH]c(-c2cccs2)n1)C1CCS(=O)(=O)C1 (stereo not shown),11.8%
11,Cc1ccc(C(=O)N/C(=C/c2cccs2)C(=O)NCCCn2ccnc2)cc1,-50%
12,CCOc1ccc(C(=O)N2CCN(c3ccccc3)CC2)cc1OCC,1.55%
13,CCCc1nnc(SCC(=O)Nc2ccc(OC)cc2)n1N,11.1%
14,O=C(NCCNC(=O)c1ccc(-c2ccc(Cl)c(Cl)c2)o1)c1cnccn1,-54.4%
15,Cc1cccn2c(=O)c3cc(C(=O)NCCN4CCOCC4)c(=N)n(CCc4ccccc4)c3nc12,-71.8%
16,O=C(OCC(=O)N1CCN(C(=O)c2ccco2)CC1)c1cncc(Br)c1,6.76%
17,COc1ccc(CN2CCCC(C(=O)c3ccc(Cl)cc3)C2)cc1Cn1cncn1 (stereo not shown),-59.9%
18,O=C1CC(c2ccc(Cl)cc2)CC(O)=C1C=NCCO (stereo not shown),10.6%
19,O=C(COC(=O)Cc1ccsc1)Nc1cccc(Cl)c1,0.601%
20,N=c1c(C(=O)NC2CCCCC2)cc2c(=O)n3ccccc3nc2n1CC1CCCO1 (stereo not shown),-79.2%
21,COc1ccc(OCC(=O)N2CCN(C(=O)COc3ccc(Br)cc3)CC2)cc1,-56.9%
22,COc1ccc(C(=O)N/C(=C\c2cccs2)C(=O)N2CCN(C)CC2)cc1OC,-33.9%

row,Structure (SMILES),"hERG current change (%, negative = inhibition) at 1uM"
1,COc1ccc(F)cc1C(=O)C1CCCN(C(=O)C2=C(C)OCCO2)C1 (stereo not shown),14.5%
2,Cc1sc2ncn(CC(=O)NCCCC(=O)N3CCC4(CC3)OCCO4)c(=O)c2c1C,10.7%
3,Cc1ccc2c(CN3CCOCC3)cc(=O)oc2c1,-6.01%
4,COc1cccc(NC(=O)Nc2nnc(-c3ccccc3SCc3ccccc3)s2)c1,2.04%
5,CC1CN(C(=O)COc2ccc3c(-c4ccccc4)cc(=O)oc3c2)CC(C)O1 (stereo not shown),10.8%
6,COc1ccc(CCNC(=O)c2cccc([N+](=O)[O-])c2)cc1OC,3.3%
7,Cc1ccc(C)c2c(SC(C)C(=O)NCc3ccco3)nc(-c3ccccc3)nc12 (stereo not shown),-71.2%
8,COCCCn1c(C(=O)N2CCOCC2)cc2c(=O)n3cccc(C)c3nc21,1.75%
9,NC(=O)c1nsc(C(=O)N(c2ccc(Cl)cc2)C(C(=O)NCC2CCCO2)c2cccs2)c1N (stereo not shown),10.7%
10,CCCOc1ccc(OCCCCNC(C)CC)cc1.O=C(O)C(=O)O (stereo not shown),1.92%
11,COc1ccc(-n2c(Cc3cccn3C)nnc2SCC(=O)Nc2ccccc2OC)cc1,-4.23%
12,CCOC(=O)c1ccc2c(c1)n(CCO)c(C)[n+]2CC.[I-],6.24%
13,CC1(C)Cc2c(C#N)c(SCC(=O)c3ccccc3)nc(N3CCOCC3)c2CS1,13%
14,CN(C)c1ccc(N=C/C=C2\N(C)c3ccccc3C2(C)C)cc1,-84.7%
15,O=C(CSCc1ccccn1)Nc1ccccc1,-0.275%
16,C=CCn1c(SCC(=O)NC2CCCC2)nc2c([nH]c3ccccc32)c1=O,-16.9%
17,CN(CC(=O)Nc1ccccc1Br)C(=O)c1sccc1-c1ccccc1,-0.469%
18,CCn1nnc2cc(C(=O)Nc3cc(OC)cc(OC)c3)ccc21,19.3%
19,Cc1ccc(C2=CC(=O)C[C@H](c3ccc(Cl)cc3)C2)cc1,10.4%
20,CC1CCCCC12NC(=O)N(CC(=O)Nc1ccc(N3CCOCC3)cc1)C2=O (stereo not shown),4.35%
21,CC(C)CN(CC(C)C)CC(O)COc1ccc([N+](=O)[O-])cc1.Cl (stereo not shown),-52.1%
22,COc1ccc(C(=O)Nc2ccc(NC(C)=O)cc2)cc1S(=O)(=O)N1CCCC1,16.9%
